# Screening data from PubChem.
# Only some compounds are listed: those with a hit (about 1.8% of all), similar ones and a draw of the others.
# beta cell repl: inducers of beta-cell replication in MIN6 cells; MIN6 cells proliferation, ATPlite luminescence, 48 h; cells starved in 0.2% serum; 100% = growth in 10% serum; proliferation, % at 10 µM; 330,000 tested, 0.29% active; AID 2380;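 active = compounds whose signal lies at least 3.5 SD above the mean of all wells on their plate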
# APOBEC3A inh: inhibitors of human APOBEC3A DNA deaminase | P31941 | recombinant A3A, FAM/TAMRA ssDNA deamination fluorescence | inhibition, % at 20 µM | 330,000 tested, 0.41% active;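 active = at least 40% inhibition at 20 µM here, with at most 30% in a related deaminase screen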
# Target sequence (P31941 whole entry, looked up): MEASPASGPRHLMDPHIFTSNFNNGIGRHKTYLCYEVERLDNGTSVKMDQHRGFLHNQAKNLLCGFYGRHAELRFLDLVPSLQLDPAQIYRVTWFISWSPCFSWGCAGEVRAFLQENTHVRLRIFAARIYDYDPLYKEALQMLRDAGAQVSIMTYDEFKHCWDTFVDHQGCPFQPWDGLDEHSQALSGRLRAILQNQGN
# A3G deaminase: blocks human APOBEC3G single-stranded DNA deamination. Q9HC16. recombinant A3G, ssDNA deamination FAM/TAMRA fluorescence. inhibition, % at 20 µM. 330,000 tested, 0.28% active. AID 493012;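 active = inhibition of at least 40% at 20 µM, with no more than 30% in the related APOBEC3A deaminase screen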
# Target sequence (Q9HC16 whole entry, looked up): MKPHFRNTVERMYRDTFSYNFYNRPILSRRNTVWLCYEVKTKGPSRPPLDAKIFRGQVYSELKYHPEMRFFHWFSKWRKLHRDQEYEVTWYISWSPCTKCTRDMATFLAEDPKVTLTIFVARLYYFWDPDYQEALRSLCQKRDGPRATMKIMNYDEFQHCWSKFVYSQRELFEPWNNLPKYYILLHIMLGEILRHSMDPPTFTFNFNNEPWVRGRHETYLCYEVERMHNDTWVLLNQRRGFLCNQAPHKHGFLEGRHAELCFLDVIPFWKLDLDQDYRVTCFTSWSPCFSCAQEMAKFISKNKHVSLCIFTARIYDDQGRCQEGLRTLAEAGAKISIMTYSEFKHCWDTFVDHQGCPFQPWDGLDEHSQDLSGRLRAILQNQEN
# VLA-4 inh: inhibition in a human VLA-4 binding assay; inhibition, % (about 7 µM as worked out from the volumes in the protocol); 330,000 tested, 0.2% active; VLA-4 expressing cells, ligand binding flow cytometry; P13612; AID 2557; in the data active = inhibition above about 50%
# NRP1-CendR mod: NRP-1/CendR interaction modulation; O14786; FAM-RPARPAR peptide binding to NRP-1, fluorescence polarization; inhibition, % at 25 µM; 360,000 tested, 0.85% active; AID 602438;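 active = inhibition or corrected inhibition above about 18%, plus a signal ratio from 0.5 to 1.5, limit read from the data, passing the limit was not always enough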
# Hits are given with their value; – = inactive; · = no result given; ! = not active in a repeat.
SMILES,beta cell repl,APOBEC3A inh,A3G deaminase,VLA-4 inh,NRP1-CendR mod
Cn1nc(C(C)(C)C)cc1N1C(=O)CCC1(C)C(=O)Nc1ccc2ccccc2c1 (centres undefined),·,·,·,·,23.9
Cc1cc(CNC(=O)COC(=O)c2ccc(Cl)c(N)c2)cc(C)c1O,–,–,–,–,–
COc1ccc(CNC(=O)c2ccc(S(=O)(=O)N3CC(C)CC(C)C3)cc2)cc1OC (centres undefined),·,·,·,·,–
O=C(NC(c1ccccc1)c1ccc2ccccc2n1)C1CCN(Cc2ccc(Oc3ccccc3)cc2)CC1 (centres undefined),·,·,·,·,20.0
C[C@@H]1CC2=C(C(=O)OC(C)(C)O2)[C@H](c2ccc(Cl)cc2)O1,·,·,·,·,–
COc1ccc(C)cc1NC(=O)c1cccc(C(=O)Nc2cc(C)ccc2OC)c1,–,–,–,–,33.0
CC(=O)Nc1cccc(OCc2cnc(Cl)s2)c1,–,–,–,–,–
CCc1cc2c(=O)c(-c3nc4ccccc4n3C)coc2c(CN2CCN(C)CC2)c1O,–,–,–,–,22
O=C(Nc1nc(-c2ccccc2)cs1)Nc1ccc(F)cc1F,–,–,–,–,–
CC(c1ccco1)N(C(=O)c1cc(Cl)cc(Cl)c1)c1ccccn1 (centres undefined),0.0,–,–,–,–
O=C(NCCC(=O)N1CCCC(C(F)(F)F)C1)c1ccc(Br)cc1 (centres undefined),–,–,–,–,28
C=CCC[C@H](Cc1ccc(F)cc1)C(=O)OC[C@@H](NC(=O)[C@H](CC=C)CC(=O)NCCO)C(C)(C)C,–,–,–,–,–
Cc1ccc(NC(=O)COC(=O)CCc2c(C)nc3ncnn3c2C)cc1C,–,–,–,–,24
CC(C)Oc1ccc(Cn2c(=O)sc3ccccc32)cc1,–,–,–,–,–
COc1ccc(CN(C)CC(=O)Nc2ccccc2C(=O)NC2CC2)cc1OC,–,–,–,–,–
Cc1cc(C)cc(C(=O)N(c2ccccn2)C(C)c2ccco2)c1 (centres undefined),–,–,–,–,–
NC(=O)COC(=O)c1c2c(nc3ccccc13)CCC2,–,–,–,–,20.0
COc1ccc(NS(=O)(=O)c2cc(NC(=O)C3CC3)ccc2N2CCCCC2)cc1,–,–,–,–,–
Cc1ccc(C(=O)Nc2nc(C(N)C(C)C)cs2)cc1 (centres undefined),·,·,·,·,–
O=C(COC(=O)/C=C/c1ccco1)NCc1ccccc1Cl,–,–,–,–,–
Cc1ccc2[nH]c(=O)c(COC(=O)C3CCCCC3)cc2c1,–,–,–,–,–
COC(=O)N[C@@H]1C[C@H]2[C@@H]3CC[C@H]4C[C@@H](OC)CC[C@]4(C)[C@H]3CC[C@]12C,–,–,–,–,28
O=C(c1ccco1)N1CCN(C(=O)c2cc(-c3ccccc3)nc3ccccc23)CC1,–,–,–,–,–
O=C(NCC(O)CO)c1ccc2[nH]c3ccccc3c2c1 (centres undefined),–,–,–,–,–
CCOc1ccc(/C=C/C(=O)N(CC)CC(=O)Nc2c(F)cccc2F)cc1OC,·,·,·,·,22
SMILES,beta cell repl,APOBEC3A inh,A3G deaminase,VLA-4 inh,NRP1-CendR mod
O=C(O)c1cc(-c2ccc(Cl)cc2)n(-c2ccc(Cl)cc2)n1,–,–,–,–,–
N=c1c2c(n(Cc3ccc(F)cc3)c3c1CCC3)CCCC2,–,–,–,–,24
CC(NC(=O)C[n+]1cccc(Br)c1)c1ccccc1 (centres undefined),–,–,–,–,–
Cc1ccc(NC(=O)C2=CC(c3ccc(C)cc3)=NS(=O)(=O)N2C)cc1,–,–,–,–,21
CCOC(=O)C1CCN(C(=O)Cn2c(=O)oc3cc(S(=O)(=O)N4CCCC4)ccc32)CC1,–,–,–,–,–
O=C(O)c1cc(Nc2cc(Cl)c3nonc3c2[N+](=O)[O-])ccc1O,–,–,–,–,24.7
CCCn1cnc2c1c(=O)n(CCCCC(C)=O)c(=O)n2C,–,–,–,–,32
CCC(CC)NC(=O)c1ccc2nc[nH]c2c1,–,–,–,–,29
FC(F)(F)c1nnc(-c2ccccc2)nc1Sc1ccccc1,–,–,–,–,–
O=c1[nH]n2c(C(F)(F)F)cc(C3CC3)nc2c1N=Nc1ccccc1,–,–,–,–,23.7
COCCN1C(=O)/C(=C2/C(=O)N(CC(=O)Nc3ccccc3Cl)c3ccccc32)SC1=S,–,–,–,–,28.1
CCCCOC(=O)CCCN1C(=O)/C(=C2\SC(=S)N(CCCC(=O)OCCCC)C2=O)SC1=S,–,–,–,–,–
CCOC(=O)CN1C(=O)N[C@@H](c2ccccc2)[C@H](C(C)=O)[C@H]1C,–,–,–,–,24.7
CCOC(=O)c1[nH]c2ccc(C)cc2c1NC(=O)CN1CCCCC1,–,–,–,–,–
CN(C)CCOC(c1ccc(Cl)cc1)c1ccccn1 (centres undefined),–,–,–,–,21!
Cc1ccc(NC2CCCN(C(=O)CSc3ccccn3)C2)cc1C (centres undefined),–,–,–,–,–
COc1ccc(C2=CC(=O)C[C@H](c3ccc(OC)c(OC)c3)C2)cc1,–,–,–,–,21
COC(=O)CN1C(=O)C(O)(CC(=O)c2ccc(C)o2)c2ccccc21 (centres undefined),–,–,–,–,31.9
CC(C)CCN1CCC(n2nccc2NC(=O)c2ccc3c(c2)OCO3)CC1,–,–,–,–,35
NC(=O)Nc1ccc(Oc2c(F)c(F)c(F)c(F)c2F)cc1,–,–,–,–,40
CC(C(=O)OCC(=O)Nc1ccc2c(c1)OCO2)N1C(=O)c2ccccc2C1=O (centres undefined),–,–,–,–,21.7
COc1ccc(OCC(=O)Nn2c(-c3ccc(OC)cc3)nc3ccccc3c2=O)cc1,–,–,–,–,–
CC(=O)Nc1ccc(NC(=O)C2CC(=O)N=C(N)S2)cc1 (centres undefined),–,–,–,–,31.6
CCOC(=O)C1(CC2CCCCO2)CCN(C(=O)Nc2ccccc2CC)CC1 (centres undefined),–,–,–,–,–
CC1CN(C(=O)c2ccccc2NS(=O)(=O)c2ccc(Cl)cc2)CC(C)O1 (centres undefined),–,–,–,–,19
CCN(CC)S(=O)(=O)c1cccc(NC(=O)c2cc(-c3cccs3)nn2-c2ccccc2)c1,–,–,–,–,–
O=C(c1cccc(NS(=O)(=O)c2cccc(F)c2)c1)N1CCCC1,–,–,–,·,27
CC(=O)N1CCN(c2ccc(S(=O)(=O)N3CCCCC3)cn2)CC1,–,–,–,–,–
